In PubChem BioAssay (Tox21) one finds Potency data, which are given here for 40 compounds.

Records with an inconclusive call do not appear. Entries that show only a call come without a potency. Calls of active or inactive are those of the source. Calls follow the shape of the dose curve; as a rule, active = well fitted cell-killing curve with a large enough effect in the repeat runs; inconclusive = weak or mixed curves; inactive = flat fitted curve, though single readings scatter.

This experiment in a line: qHTS RealTime-Glo MT Cell Viability Assay in HepG2 cells - 24 hour (AID 1224867). Also: nearly all actives have a fitted effect of over 50% in size. To be noted: RealTime-Glo luminescence; series mostly up to 76.8 µM. The text has this: U.S. Tox21 Program National Center for Advancing Translational Sciences [NCATS] NIH Chemical Genomics Center [NCGC] U.S. Environmental Protection Agency [EPA] National Institutes of Environmental Health Sciences [NIEHS] National Toxicology Program [NTP] U.S. Food and Drug Administration [FDA] Tox21 Assay Overview: Measure of cell viability is critical in the cell-base assay. Analysis of cell viability is necessary for the characterization of cell responses to cytotoxic drugs and environmental stress. A RealTime-Glo MT Cell Viability Assay to monitor cell viability in real time of continues cell culture during 40 hours of compound treatment was used to screen Tox21 10K library compounds in HepG2 cells. The RealTime-Glo MT Cell Viability Assay is a nonlytic, homogeneous, bioluminescent method to measure cell viability in real time using a simple, plate-based method. The assay involves adding NanoLuc luciferase and a cell-permeant prosubstrate to cells in culture. Viable cells reduce the proprietary prosubstrate to generate a substrate for NanoLuc luciferase. This substrate diffuses from cells into the surrounding culture medium, where it is rapidly used by the NanoLuc Enzyme to produce a luminescent signal. The signal correlates with the number of viable cells, making the assay well suited for cytotoxicity studies.
Tox21 Assay Protocol Summary: The mixture of HepG2 cell suspension and reagents were dispensed at 600cells/6 ul/well in 1536-well tissue culture treated black solid bottom plates using a Multidrop dispenser. After the assay plates were incubated at a 37 C/5% CO2 incubator for 5 hours, 23 nL of compounds dissolved in DMSO, positive and negative controls was transferred to the assay plate by a pintool work station. The plates were incubated at 37 C for 40 hours. The luminescence intensity were measured at 0h, 8h, 16h, 24h, 32h and 40h time points using ViewLux plate reader during compound treatment.
In general terms: qHTS replaces the single test concentration by a dilution series.
Consider `O=C(O)CCCCCCCCC(=O)O`, for which the Potency entry is “inactive”. For `O=C(O)c1ccc(S(=O)(=O)N(Cl)Cl)cc1`, the Potency result was “inactive”.

With `COCCOC(=O)c1ccccc1C(=O)OCCOC`, the Potency entry is “inactive”. In the case of `N[C@H](Cc1c[nH]c2ccccc12)C(=O)O` it was “inactive”; in that of `CC1(C)OC[C@@H]2O[C@@]3(C(=O)O)OC(C)(C)O[C@H]3[C@@H]2O1`, “inactive”. As for `COc1ccc(N)c(C)c1`, the Potency entry was “inactive”. In the case of `CC(C)c1cccc(C(C)C)c1` it was “inactive”; in that of `CC(C)CC(C)O` (stereo not given), “inactive”. In the case of `OC1C(O)C(O)C(O)C(O)C1O` (stereo not given) it was “inactive”.

For the compound `c1ccc(Oc2ccccc2)cc1`, the Potency entry is “inactive”. For `Cc1ccc2ncccc2c1`, the Potency entry was “inactive”. On to `CCCOC(=O)c1ccccc1`, for which the Potency result is “inactive”.

Take `O=C(O)/C=C/C(=O)O`: the Potency entry is “inactive”. Then `Clc1ccccn1`, with “inactive”; and `CNC(=O)Oc1ccc2c(c1)[C@]1(C)CCN(C)[C@@H]1N2C`, with “inactive”; and `NCCNCCN`, with “inactive”. In the case of `CN/C(=C\[N+](=O)[O-])NCCSCc1csc(CN(C)C)n1` it was “inactive”. In the case of `Nc1ccc(Cl)c(N)c1` it was “inactive”; in that of `CC1(C)S[C@@H]2[C@H](NC(=O)COc3ccccc3)C(=O)N2[C@H]1C(=O)O`, “inactive”; in that of `CCCCCCO`, “inactive”. For the compound `CC(C)OP(=O)(CP(=O)(OC(C)C)OC(C)C)OC(C)C`, the Potency entry is “inactive”. Then `CC1(C)CC(N)CC(C)(CN)C1` (stereo not given), with “inactive”. Then `O=C1C(c2[nH]c3ccccc3c2O)=Nc2ccccc21`, with “inactive”; and `CN(C)c1ccc(Cc2ccc(N(C)C)cc2)cc1`, with “inactive”. For the compound `CCNc1ccccc1`, the Potency entry is “inactive”. Then `O=C(O)c1ccc(C(=O)O)c(C(=O)O)c1`, with “inactive”; and `Cc1ccc(S(=O)(=O)N=C=O)cc1`, with “inactive”. On to `CCO[Si](CCCN)(OCC)OCC`, for which the Potency result is “inactive”. On to `COC(=O)CCCC(=O)OC`, for which the Potency entry was “inactive”. In the case of `COC(=O)c1cccnc1` it was “inactive”; in that of `NC(=S)NNC(N)=S`, “inactive”; in that of `O=[N+]([O-])c1ccc2nc[nH]c2c1`, “inactive”. Then `COCCCN`, with “inactive”.

Turning to `CCOC(=O)n1ccn(C)c1=S`, the Potency entry was “inactive”. Then `CCCCCCCCCCN`, with “inactive”. Turning to `O=S(=O)(O)c1ccccc1`, the Potency result was “inactive”. With `COc1cc(OC)c(C(=O)CCCN2CCCC2)c(OC)c1`, the Potency result was “inactive”. Then `c1ccc2c(c1)Cc1ccccc1-2`, with “inactive”; and `CC(C)OC(=O)COc1ccc(Cl)cc1Cl`, with “inactive”; and `O=C(OCC1CCC2OC2C1)C1CCC2OC2C1` (stereo not given), with “inactive”.
